High-throughput results (PubChem BioAssay)
CHX counter = Cycloheximide Counterscreen for Small Molecule Inhibitors of Shiga Toxin. 300,000 tested, 12% active. max response, %. cell reporter, cycloheximide protein synthesis inhibition counterscreen; in the data active = max response mostly above about 13%, no sharp cut-off; inactive = mostly below about 14%; note: read at 38.3 µM for the half of the compounds with a filed dose
Pf growth 96h = Primary qHTS for delayed death inhibitors of the malarial parasite plastid, 96 hour incubation | P. falciparum luciferase reporter growth, 96 h | Potency, µM (highest dose often 28.7 µM), actives largely listed as inhibitors | 320,000 tested, 6.9% active | AID 504834, 2011
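Two parasite generations (96 h, 37 C, 5% CO2) of compound exposure in infected erythrocytes (0.05% parasitemia, 2% hematocrit). Luciferase-reporter P. falciparum; decreased luminescence indicates inhibited growth, aimed at apicoplast-acting delayed death.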
SARS PLP yeast = qHTS of Yeast-based Assay for SARS-CoV PLP; 330,000 tested, 0.19% active; Potency, µM (highest dose often 32.9 µM), actives largely listed as activators; S. cerevisiae expressing SARS-CoV PLpro, growth rescue; calls by dose curve; note: nearly all actives have a fitted effect of over 55% in size
Shiga inhibitor = A qHTS for Small Molecule Inhibitors of Shiga Toxin; Vero cells, Shiga toxin protein synthesis inhibition reporter; inhibition, % at 38.7 µM; 290,000 tested, 9.2% active; AID 2315, 2010; in the data active = inhibition mostly above about 28%, no sharp cut-off; inactive = mostly below about 43%
NS1 inh = qHTS Assay for Inhibitors of Influenza NS1 Protein Function; 270,000 tested, 0.4% active; Potency, µM (highest dose often 46.1 µM); AID 2326, 2010; calls by dose curve; note: actives are rising curves; nearly all actives have a fitted effect of over 50% in size
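In this qHTS, NS1 from influenza A is expressed in budding yeast, where it slows growth. Cells are switched from glucose to 2% galactose medium (pH 6.0, -URA), treated with compound, and growth recovery is read at OD600.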
Pf growth 48h = Primary qHTS for delayed death inhibitors of the malarial parasite plastid, 48 hour incubation; P. falciparum luciferase growth in erythrocytes, 48 h; Potency, µM (highest dose often 28.7 µM), actives largely listed as inhibitors; 310,000 tested, 5.9% active; AID 504832, 2011
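Compounds are pin-transferred into medium, infected erythrocytes (2% hematocrit, 0.1% parasitemia final) are added, and plates sit one parasite generation at 37 C in 5% CO2. Detection reagent is then added and luminescence measured.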
A number is an active result; n = inactive; u = inconclusive; x = no result shown; + = active, no number; [ ] = remark or other dose. A selection: hits, their analogues and other compounds. The true share with any hit is near 21%. Unless noted, calls come from the whole dose curve; as a rule, active = well fitted inhibition curve with a large enough effect; inconclusive = small, poorly fitted or top-dose-only effect, or another doubt; inactive = no such curve, though single readings can be large or run the other way.

SMILES	CHX counter	Pf growth 96h	SARS PLP yeast	Shiga inhibitor	NS1 inh	Pf growth 48h
CCOC(=O)c1c(S(=O)(=O)NCc2ccco2)c(C)n(C)c1C	n	n	n	n	n	n
CC(NC(=O)CN1C(=O)NC2(CCCC2)C1=O)c1ccc(Cl)cc1Cl (stereo not drawn)	x	x	n	x	x	x
C[C@H](CO)N1C[C@H](C)[C@@H](CN(C)C(=O)Nc2ccc(C(F)(F)F)cc2)Oc2ccc(NS(=O)(=O)c3cn(C)cn3)cc2C1=O	x	x	n	x	x	x
CC[C@H](C)[C@H](NC(=O)[C@H](CCC(=O)O)NC(=O)CNC(=O)[C@@H](NC(=O)[C@@H]1CCCN1C(=O)[C@@H](NC(=O)[C@@H]1CCCN1C(=O)[C@@H]1CCCN1C(=O)[C@H](CC(N)=O)NC(=O)[C@H](CC(N)=O)NC(=O)[C@@H](NC(=O)[C@H](CCSC)NC(=O)[C@H](Cc1c[nH]c2ccccc12)NC(=O)CNC(=O)[C@@H](NC(=O)[C@H](CCC(N)=O)NC(=O)[C@@H](N)CCC(=O)O)[C@@H](C)CC)[C@@H](C)O)[C@@H](C)CC)C(C)C)C(=O)O	n	x	x	n	x	x
CCC(=O)NCc1csc(-c2cccs2)n1	24.2	n	n	n	n	n
Cc1cc(C)n2nc(-c3ccccc3)cc2n1	57	n	n	77	n	n
CC1CCC(NC(=O)CN2C(=O)c3cccnc3Oc3ccc(Cl)cc32)CC1 (stereo not drawn)	16	n	n	n	n	u
CC1(C)OC(=O)N(c2ccccc2)C12C=Cc1c(ccc3ccccc13)O2 (stereo not drawn)	n	n	n	n	n	13µM
CC(OC(=O)CC1CCCC1)C(=O)Nc1ccc(Cl)cn1 (stereo not drawn)	x	n	n	x	x	n
O=C(CSc1nc2c(sc3ccccc32)c(=O)n1CCc1ccccc1)NCc1ccco1	n	u	n	n	n	x
O=C(CN1CCN(S(=O)(=O)c2ccc(Br)cc2)CC1)N/N=C/c1ccc(Br)s1	n	u	n	n	x	n
CCN(CC)S(=O)(=O)c1ccc(C)c(N=C=S)c1	n	n	n	n	x	n
CCCNC(=O)C1CN(C(=O)c2nn(Cc3ccccc3)c(=O)c3ccccc23)c2ccccc2O1 (stereo not drawn)	x	11.7µM	n	x	x	10.4µM
Cc1ccc(S(=O)(=O)NCCN2CCOCC2)c(C)c1C	n	u	n	n	n	n
Cc1[nH]c2ccc(C(=O)OCCN(C)C)cc2c1C	n	4.7µM	n	n	n	n
O=C(O)c1ccc2nc(-c3ccccc3)c(-c3ccccc3)nc2c1	56	u	n	65	n	n
COc1cc2nc(Nc3ccc(F)cc3)nc(N)c2cc1OC	16.5	n	n	n	n	0.522µM
Clc1cccc(Cl)c1Cn1cnc2c(N3CCCCCC3)ncnc21	n	x	n	n	n	10µM
O=C(NN=C1CCCC1)c1ccc(Cl)cc1	40.5	n	n	72.2	n	n
BrC(=C\c1ccccc1)/C=N/N1CCN(c2ccccn2)CC1	40	n	n	38	n	n
Cc1cc([N+](=O)[O-])cc(C)c1OCC(=O)N/N=C/c1ccc(OC(=O)c2ccccc2Br)cc1	n	10µM	n	n	n	n
O=C(OC[C@@H]1CCCN2CCCC[C@H]12)c1cc2ccccc2oc1=O	n	n	n	n	n	n
O=C(CSc1ncc(-c2ccccc2)n1-c1ccccc1)NCc1ccco1	n	n	n	n	n[9.22 µM]	n
COc1cc(C(=O)NCC(c2cccs2)N2CCOCC2)cc(OC)c1OC (stereo not drawn)	x	n	n	x	x	u
COc1ccc2nc(NC(=O)c3sc4nc(C)cc(C)c4c3N)sc2c1	36.0	n	n	76.3	n	n
SMILES	CHX counter	Pf growth 96h	SARS PLP yeast	Shiga inhibitor	NS1 inh	Pf growth 48h
COc1ccc(OC)c(C2=Nn3c(nnc3-c3cc(OC)c(OC)c(OC)c3)SC2)c1	n	n	n	n	n	6.6µM
CC(=O)Nc1ccccc1NS(=O)(=O)c1ccccc1NO	n	x	x	n	x	x
CC(=O)Nc1ccc(SCC(=O)c2cc(C)n(-c3ccccc3F)c2C)cc1	74	n	n	125	n	n
O=C1c2[nH]nc(-c3ccccc3O)c2C(c2cccc(Cl)c2)N1Cc1ccco1 (stereo not drawn)	n	x	n	n	x	8.3µM
O=C1c2ccc3c4c(ccc(c24)C(=O)N1c1ccc(O)cc1)C(=O)N(c1ccc(O)cc1)C3=O	n	4.7µM	n	n	n	n
COc1ccc(-c2cc(C(F)(F)F)n3nc(C(=O)NCCN4CCOCC4)cc3n2)cc1	n	n	n	n	n	u
COc1ccc(S(=O)(=O)N2CCOCC2)cc1NC(=O)c1ccccc1C	n	n	n	n	n	n
CCOc1ccccc1O[C@@H](c1ccccc1)[C@@H]1CNCCO1	x	13µM	x	x	x	u
O=C(CCCCl)NC(=S)Nc1ccc(N2CCOCC2)cc1	33.8	n	n	95.9	n	n
CCOC(=O)c1sc(-c2ccccc2)nc1C	34	u	n	n	n	n
CC(C)[C@H](NC(=O)[C@H](CCCCN)NC(=O)[C@@H](NC(=O)[C@@H]1CCCN1C(=O)[C@H](CCCN=C(N)N)NC(=O)[C@H](CCCN=C(N)N)NC(=O)[C@H](CCCCN)NC(=O)[C@H](CCCCN)NC(=O)CNC(=O)[C@@H](NC(=O)[C@@H]1CCCN1C(=O)[C@@H](N)CCCCN)C(C)C)C(C)C)C(=O)N[C@@H](Cc1ccc(O)cc1)C(=O)N1CCC[C@H]1C(=O)O	n	x	x	n	x	x
CC(=O)NCCn1c(SCC(=O)NCCC2=CCCCC2)nc2ccccc2c1=O	n	n	n	n	n	n
O=C1Cn2c(nc3ccccc32)-c2ccccc2N1	n	n	n	n	n	n
COC(=O)c1cc(S(=O)(=O)N2CCCCCC2)cn1C	n	n	n	n	n	n
Cc1ccc(NS(=O)(=O)c2ccc3c(c2)NC(=O)CCS3)cc1C	n	u	n	n	n	13µM
CC1(C)CC(=O)C=C(NNC(=O)c2ccccc2O)C1	n	n	n	n	n	n
O=c1c2cc(N3CCOCC3)ccc2[nH]c(=S)n1CCc1ccccc1	n	u	n	n	x	u
Cc1ccc2nc(N(CCCN(C)C)C(=O)c3cc(-c4cccs4)nc4ccccc34)sc2c1	n	13µM	n	n	n	n
COc1ccccc1-c1nn(-c2ccccc2)cc1C(=O)NC1CC1	x	u	n	x	x	n
O=C(CCCC1=NS(=O)(=O)c2ccccc2N1)NCCc1ccc(Cl)cc1	n	n	n	n	n	n
Cc1ccccc1-n1ncc2c1CC(C)(C)CC2NC(=O)CCCN1CCCC1=O (stereo not drawn)	n	n	n	n	n	n
CCOC(=O)c1cc(C#N)c(Oc2ccc(F)cc2)nc1-c1ccccc1	n	n	n	n	n	u
